Screen size: about 290,000 compounds; about 3,000 (1%) were called active. No stated cut-off is given here; in the data, active means inhibition mostly above about 36% (no sharp cut-off); inactive means mostly below about 34%. The entries come from a sample that favours actives as a whole.
test: inhibition of NOD1-driven NF-kB reporter – cell-based, luminescence, uHTS, primary screen (AID 1578); settings: NOD1-driven NF-kB luciferase reporter cells, at 4 µM, stronger effect = higher value;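 further: HEK-293T reporter cells stimulated with the NOD1 agonist gamma-tri-DAP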

inhibition, active:
CC(=O)c1c(CC(=O)O)[nH]n(-c2nc3ccccc3s2)c1=O 79.8%
COc1cc(/C=C(/C(=O)c2cccs2)c2nc3ccccc3[nH]2)cc(OC)c1O 98.8%
N#C/C(=N\Nc1ccc(Cl)cc1)C(=O)c1ccsc1 75.6%
CCOC(=O)c1ccccc1NC(=O)CSc1ccc(-c2cccnc2)nn1 59.2%
COc1ccc(/C=N/NC(=O)CCOc2ccccc2C)cc1OC 62.5%
COc1ccc2c(c1)sc1nc(-c3ccccc3)cn12 34.4%
COc1cc(N/C(=N/S(=O)(=O)c2ccccc2)c2ccccc2)ncn1 48.5%
O=c1[nH]cnc2c1sc1nc3c(c(-c4ccc(Cl)cc4)c12)CCC3 78.1%
O=C1N/C(=N\N=C\c2cccnc2)SC1Cc1ccc(SC(F)F)cc1 (configuration not stated) 106%
CC(=O)c1c(C)[nH]c(C(=O)OCC(=O)Nc2ccccc2Cl)c1C 51.1%
O=C(NCC1CCCO1)c1ccc(Oc2ccc([N+](=O)[O-])cc2)cc1 (configuration not stated) 42.4%

inhibition, inactive:
COc1ccc2oc(C(=O)NC(C)(C)C)c(C)c2c1 -42.6%
COc1ccc(N(CC(=O)NC2CCCCC2)C(=O)c2snc(C(N)=O)c2N)cc1 -27.6%
CCn1cc([N+](=O)[O-])c(C(=O)Nc2nc(-c3ccc(C)c(C)c3)c(C)s2)n1 -63.4%
NC(=O)C1CCN(C(=O)c2ccc3nc(N4CCCCC4)sc3c2)CC1 -2.5%
CCCN(CCC)c1ccc(/C=C/c2ccc3cc(OCC)ccc3n2)cc1 -1.6%
N#C/C(=C\c1ccc(F)c(Cl)c1)S(=O)(=O)c1ccccn1 0.3%
Cc1nn2c(SCC(=O)c3cccs3)cc(C(C)(C)C)nc2c1-c1ccccc1 5.2%
CCc1ccnc(NS(=O)(=O)c2ccc3c(c2)CCO3)c1 -5.6%
Cc1cc(C)c(NC(=O)C(C)N2CCCCCC2)c(C)c1 (configuration not stated) 39.1%
CC(=O)N1CCN=C1SCc1ccccc1Cl 1.2%
CCOc1ccc(Cl)cc1CNCCCSc1ncccn1 5.6%
Cc1ccc(C(=O)COC(=O)c2ccc(-c3cnc4ccccc4n3)cc2)cc1C -22.2%
CCOc1ccccc1N(CC(=O)NCc1ccco1)C(=O)CCC(=O)Nc1nccs1 -30.2%
CC1CCN(S(=O)(=O)c2nnc(NC(=O)c3cccc([N+](=O)[O-])c3)s2)CC1 30.9%
CN1CCN(NC(=O)C23CC4CC(CC(C4)C2)C3)CC1 -2.4%
CN1C(=O)C(c2nnc(Nc3cccc4ccccc34)s2)C2CC1(C)Oc1ccccc12 (configuration not stated) 3.3%
N#C/C(=C(/O)c1ccc(Br)s1)c1nc2ccccc2[nH]1 9.1%
CCCCC/C(=N\NC(=O)Nc1ccccc1)c1ccccc1 -2.9%
COc1cc(NC(=O)c2ccccc2)c(OC)cc1Cl -16.7%
CC(C)C(=O)Nc1ccc(NC(=O)c2ccccc2Cl)nc1 -13.2%
COc1ccc(CCNC(=O)c2cc3sccc3n2C)cc1OC 5.4%
O=C(NCc1ccccc1OC(F)(F)F)C1CCC(=O)N(CCc2ccccn2)C1 (configuration not stated) -25.8%
CN(CCOC(=O)c1ccco1)Cc1ccccc1 3.9%
Cc1ccc(O)c(Nc2c3ccccc3nc3ccccc23)c1 12.5%
Cc1ccccc1NS(=O)(=O)c1ccc(OCC(=O)NCc2ccco2)cc1 -20.7%
Cc1ccc(NC(=O)COc2ncnc3cc([N+](=O)[O-])ccc23)cc1S(=O)(=O)N1CCOCC1 -14.7%
CCOc1ccc(NC(=O)CCNS(=O)(=O)c2ccc3c(c2)oc(=O)n3C)cc1 -14.8%
COc1ccc(S(=O)(=O)N2CCc3ccccc32)cc1C(=O)OCC(=O)c1c(N)n(C)c(=O)n(C)c1=O -11.1%
NC(=O)c1c(NC(=O)C(=O)NCCCN2CCOCC2)sc2c1CCCC2 6%
Cc1ccccc1C(=O)Nc1c(C)[nH]c(=O)[nH]c1=O -1.1%
CC(=O)NCc1cc(-c2ccc(Cl)cc2)no1 -35.1%
COc1ccc(CCNC(=O)c2oc3ccc(OC)cc3c2C)cc1 -13.3%
CC(=O)Nc1cc(-c2ccc(Cl)cc2)nn1-c1ccccc1 -11.7%
CC(=O)C1=C(C)NC(=O)NC1c1cccc([N+](=O)[O-])c1O (configuration not stated) -9.2%
CCOc1ccccc1C1C(C#N)=C(N)Oc2cc(C)n(Cc3ccccn3)c(=O)c21 (configuration not stated) 4.8%
O=C(Nc1ncn[nH]1)c1ccccc1O 1.8%
CCc1ccc(-n2nnnc2SCC(=O)Nc2ccc(NC(C)=O)cc2)cc1 -3.5%
O=S(=O)(Cc1ncc(C(F)(F)F)cc1Cl)c1ccccc1 18%
Cn1cc(C(=O)NCc2cccs2)c(=O)c2cc(S(=O)(=O)N3CCCC3)ccc21 53%
CCN1CCN(CC(O)COCCOc2ccc(Br)cc2)CC1 (configuration not stated) -19.1%
CCOC(=O)C(CCCOc1ccccc1)C(=O)OCC 10.5%
O=C(NCCc1ccccc1)C(c1cccs1)N(C(=O)c1csnn1)C1CC1 (configuration not stated) -15.8%
CC(C)(C)c1nc2cc(Cl)c([N+](=O)[O-])cc2o1 -22.4%
COc1ccc(C(=O)Oc2cccc(Nc3ncnc4ccccc34)c2)cc1OC 29.6%
O=C(CCl)Nc1ccccc1Sc1ccccc1 21.3%
O=[N+]([O-])c1cc([N+](=O)[O-])c(Oc2cccnc2Br)cc1NN1CCCCC1 5.9%
Fc1ccccc1/C=N/Nc1nc2ccccc2o1 -1.1%
c1ccc(-c2nnsc2-c2ccccc2)cc1 6.7%
O=C(O)c1nc(N2CCCC2)ncc1Cl 0.1%
CC(C)[C@H](NC(=O)[C@@H]1CSC2c3ccccc3C(=O)N21)C(=O)NCc1ccncc1 (some centres not stated) -23.2%
CCOC(=O)c1cnc2ccc(OCC)cc2c1NCc1ccccc1 -5.7%

Reference: PubChem BioAssay AID1578 (Sanford-Burnham Center for Chemical Genomics, 2009)
